Cardio protect: myocardial damage modulation in H9c2 cells; H9c2 cardiomyocytes, H2O2 injury protection, ATPLite, 2 h; actives 0.63% (n = 360,000); protection from H2O2 cell death, % at 20 µM;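 active = compounds giving at least 50% protection of heart cells from peroxide-induced death in the single-dose screen, raw or plate-pattern-corrected value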;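 also: 0% = DMSO wells with peroxide and 100% = DMSO wells without peroxide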
TAG inh: inhibitors of triacylglycerol accumulation; H9c2 cells, Nile Red lipid (TAG) fluorescence; cells loaded with 200 µM oleic acid; inhibition, % at 12.5 µM; actives 0.66% (n = 230,000); AID 651582;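 active = pattern-corrected inhibition of lipid staining of at least 50% with the nuclear-stain viability signal not falling by more than 50%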;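 also: 0% = DMSO wells and 100% = triacsin C control wells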
697 NFkB inh: inhibitors of the PMA/ionomycin-induced NF-kB reporter in 697 B cells. actives 0.33% (n = 330,000). AID 435022. 697 B-cell NF-kB luciferase reporter, 16 h. inhibition, % at 4 µM; in the data active = inhibition above about 35%
Gli-Sufu block: Gli-Sufu pathway antagonism. actives 0.74% (n = 340,000). inhibition, % at 5 µM. AID 588413. Sufu-KO-LIGHT fibroblasts, Gli luciferase reporter luminescence;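 active = inhibition above about 55%, limit read from the data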;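 also: 0% = DMSO-treated cells and 100% = wells with medium but no cells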
Jurkat NFkB inh: inhibitors of the PMA/ionomycin-induced NF-kB reporter in Jurkat cells | PMA/ionomycin-induced NF-kB luciferase reporter, luminescence | inhibition, % at 4 µM | actives 0.53% (n = 330,000) | AID 435003; in the data active = inhibition above about 50%
NR2F2 inh: NR2F2 (human) inhibition, primary screen. inhibition, % at 8.6 µM. HEK293T NGFI-A luciferase reporter, luminescence. P24468. actives 0.7% (n = 370,000);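 active = inhibition above a per-plate cutoff, mean inhibition of test wells between control levels plus 3 SD, cut at about 38% in these data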;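 also: cells cotransfected with COUP-TFII expression vector driving the NGFI-A reporter; 0% = median of COUP-TF2 test wells and 100% = reporter-only cells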
Target sequence (P24468 whole entry, looked up): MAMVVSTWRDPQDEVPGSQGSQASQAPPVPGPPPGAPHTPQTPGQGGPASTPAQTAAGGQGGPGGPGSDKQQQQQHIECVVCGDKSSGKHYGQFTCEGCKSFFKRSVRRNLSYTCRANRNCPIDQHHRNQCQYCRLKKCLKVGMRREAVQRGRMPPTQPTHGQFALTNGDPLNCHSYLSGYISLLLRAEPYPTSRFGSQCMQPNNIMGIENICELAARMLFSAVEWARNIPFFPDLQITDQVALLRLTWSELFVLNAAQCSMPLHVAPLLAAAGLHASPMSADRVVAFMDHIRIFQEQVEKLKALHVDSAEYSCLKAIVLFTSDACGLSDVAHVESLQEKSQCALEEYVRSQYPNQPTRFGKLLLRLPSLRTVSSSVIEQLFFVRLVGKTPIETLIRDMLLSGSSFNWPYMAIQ
Gli antag conf: Gli-SUFU antagonism confirmation, single concentration | shares compounds with Gli-Sufu block | Sufu-KO-LIGHT cells, Gli luciferase reporter, luminescence | inhibition, % at 5 µM | actives 40% (n = 2,500) | AID 602428;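 active = mean inhibition at 5 µM reaching about 45%, limit read from the data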;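 also: plate controls were DMSO-treated cells for no effect and wells lacking cells for full effect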
SufuKO cytotox: cytotoxicity counter-screen for Gli-SUFU antagonists. Sufu-KO-LIGHT cells cytotoxicity, ATP luminescence. AID 651994. shares compounds with Gli-Sufu block. actives 32% (n = 2,500). cytotoxicity, % at 5 µM;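 active = mean cytotoxicity at 5 µM above about 25%, limit read from the data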;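 also: cells exposed to compound overnight for roughly 16 to 18 hours; plate controls were DMSO wells with cells for no effect and medium without cells for full effect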
Wnt3a counter: inhibits Wnt3a reporter, counter-screen for Gli-SUFU antagonists | Wnt-LIGHT cells, Wnt3a-driven luciferase reporter, luminescence | AID 651995 | inhibition, % at 6.25 µM | actives 20% (n = 2,500) | shares compounds with Gli-Sufu block;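 active = mean inhibition above about 25%, limit read from the data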
Starred values were filed as active, the others as inactive; / = no result shown. The list is not random: actives were taken first. Their share in the collection is about 2.6%.

SMILES | Cardio protect | TAG inh | 697 NFkB inh | Gli-Sufu block | Jurkat NFkB inh | NR2F2 inh | Gli antag conf | SufuKO cytotox | Wnt3a counter
COc1ccc(/C=N/Nc2cc(C)nc(-n3nc(C)cc3C)n2)c(OC)c1 | 32 | / | -6 | 34 | 13 | 7 | / | / | /
CCN(CC)C(=O)c1ncn2c1C(=O)NC[C@@H]2C | / | / | / | / | / | 5 | / | / | /
CC(C)CN(CC(C)C)c1nc(N)c(C#N)c(CC#N)c1C#N | -5 | -16 | -17 | 89* | 21 | -3 | 18 | 10 | 13
O=C(C1CCN(CCCc2ccccc2)CC1)N(CCc1ccccc1)Cc1ccccc1 | -8 | / | -4 | 56* | 3 | 5 | 15 | 24 | -43
Cc1ccc(CN2CCC(CNS(=O)(=O)c3ccc(-c4ccc(=O)[nH]n4)s3)CC2)cc1 | -1 | / | 11 | 60* | -1 | 3 | 21 | 12 | 12
O=C(CC1C=CCC1)OCCN1CCN(C2CN(Cc3cn(Cc4ccccc4Cl)nn3)S(=O)(=O)C2)CC1 (stereo not drawn) | / | / | / | / | / | 14 | / | / | /
O=[N+]([O-])c1cccc(-c2ccc(C(=S)N3CCOCC3)o2)c1 | 0 | / | -125 | -91 | -117 | -52 | / | / | /
Cc1cc(-n2c(SCc3ccccc3F)nc3n[nH]c(C)c3c2=N)ccc1Cl | -12 | 45 | 10 | 53 | -1 | 7 | 25 | 5 | -38
COc1ccc(NC(=O)C2CCN(S(=O)(=O)c3ccc(N4CCCC4=O)cc3)CC2)cc1OC | 5 | / | 13 | 50 | 6 | -13 | 16 | 19 | -47
COC(=O)[C@]12C[C@H](CC(=O)N3CCN(C(=O)C4CC4)CC3)C(=O)N(Cc3ccccc3)C1=C[C@H](C1CCCC1)O[C@@H]2C | / | / | / | / | / | -2 | / | / | /
Cc1cccc(N=C/C(C(=O)C(F)(F)F)=C(\O)c2ccco2)c1 | -2 | / | -141 | -12 | -129 | -18 | / | / | /
COc1ccc(CCNC(=O)Nc2ccc3c(c2)[C@]2(CC(=O)N(CC(C)C)C2c2ccccc2)C(=O)N3C)cc1OC (stereo partly drawn) | / | / | / | / | / | -11 | / | / | /
C(#Cc1ccccc1)C[N+]1(CC#Cc2cccc3ccccc23)CCCC1 | -24 | -4 | -15 | 82* | 24 | 31 | 83* | 19 | 4
Cc1ccc(NC(=S)Nc2ccc(OC(F)F)c(Cl)c2)cc1Cl | -15 | / | / | 56* | / | -13 | 5 | -2 | -19
FC(F)Sc1ccc(-n2c(-c3ccc(Cl)cc3)c[n+]3c2CCC3)cc1 | -16 | -30 | -6 | 53 | -12 | 27 | 24 | 2 | -93
CC1CCN(S(=O)(=O)c2ccc(NC(=O)Cc3ccccc3)cc2)CC1 | -10 | / | -9 | 56* | 13 | -4 | 20 | 23 | -17
COc1cc(Cn2cc([C@]34C[C@H]5C(=O)N(C)CC(=O)N5[C@H]3N(S(=O)(=O)c3ccccc3)c3ccccc34)c3ccccc32)cc(OC)c1 | / | / | / | / | / | 11 | / | / | /
CCCN1C(=O)c2ccccc2NC1c1ccc(OC)cc1OC (stereo not drawn) | 5 | / | -23 | -1 | -9 | 8 | / | / | /
C[C@H](NC(=O)c1ccccc1)C(=O)Nc1nc(-c2ccccn2)cs1 | 21 | -2 | -8 | 1 | -27 | 3 | / | / | /
CCCn1c2c(c(=N)c3c1CCC3)CCCC2 | -21 | -32 | 7 | 61* | 15 | 25 | 60* | 19 | 2
O=C(OCC(=O)N1CCCC1)c1cc(=O)c2ccccc2o1 | -4 | 18 | 9 | 54 | -17 | -19 | 15 | 7 | -1
COc1ccc2cc([C@@H](C)C(=O)O)ccc2c1 | 9 | -8 | -12 | 53 | -14 | -1 | 16 | 6 | -38
CCOC(=O)C1CCN(C(=O)C(Cc2ccc3c(c2)OCO3)NC(C)=O)CC1 (stereo not drawn) | / | / | / | / | / | -13 | / | / | /
Cc1ccc(OCC(=O)N2CCc3ccccc3C2)cc1 | 6 | / | -2 | -4 | -15 | -16 | / | / | /
COC(=O)/C(=N\Nc1ccc(Cl)cc1)Sc1nnc(-c2ccc(OC)cc2)n1C | 2 | / | 6 | 80* | 0 | -20 | 15 | 24 | -16
SMILES | Cardio protect | TAG inh | 697 NFkB inh | Gli-Sufu block | Jurkat NFkB inh | NR2F2 inh | Gli antag conf | SufuKO cytotox | Wnt3a counter
O=C(c1ccc(Cl)s1)N1CCc2ccccc21 | -11 | / | -67 | -62 | -116 | -44 | / | / | /
CCCNC(=O)N1CC[C@H]2[C@@H]1c1cc(-c3ccc(F)cc3)ccc1N(C)[C@H]2CO | / | / | / | / | / | -12 | / | / | /
O=C(Nc1ccccc1)OCCN1CCCC12CCC(c1ccccc1)CC2 (stereo not drawn) | / | / | / | / | / | -9 | / | / | /
O=C(NCc1ccccn1)c1ccc(Cn2cc(C(F)(F)F)ccc2=O)cc1 | -2 | 8 | 6 | 62* | 7 | 19 | 10 | 3 | -15
Nc1ccc(O)cc1C(=O)OCC(=O)c1ccc(C2CCCCC2)cc1 | -16 | / | / | 66* | / | 21 | 66* | 33* | 29*
O=[N+]([O-])c1ccc(NN=Cc2ccccc2O)nc1 | 34 | 3 | / | 22 | / | -16 | / | / | /
CCOC(=O)c1cc2c(=O)n3cccc(C)c3nc2n(Cc2ccco2)c1=NC(=O)c1cccnc1 | 13 | / | / | 0 | / | -13 | / | / | /
CCN(CC)CCN1C(=O)C2C(C(=O)Nc3cc(C)cc(C)c3)C3C=CC2(O3)C1C(=O)NC1CCCCC1 (stereo not drawn) | 4 | / | -3 | 64* | 18 | -6 | 12 | 1 | -6
CC(C)=CCC/C(C)=C/CNC(=O)C[C@H]1C[C@H](C(=O)N(C(C)C)C(C)C)[C@@]2(C)c3[nH]c4ccc(Cl)cc4c3CCN2C1=O | -36 | 46 | 4 | 0 | / | -3 | / | / | /
Nc1c(-c2cccc(Cl)c2)cnc2c(-c3ccccc3)cnn12 | -6 | / | -211 | -61 | -143 | -47 | / | / | /
